Screening results (PubChem BioAssay)
TDP1 cell CPT – growth inhibition of DT40 Tdp1-/-;hTDP1 cells with camptothecin (screen for TDP1 inhibitors); chicken DT40 Tdp1-/-;hTDP1 cells + 20 nM CPT, ATP luminescence, 48 h; 420,000 compounds, 12% hits; Potency, µM (top dose mostly 46.2 µM), for the others: at the top dose activity change, negative = growth inhibition, most hits filed as inhibitors; AID 686979; note: potency is the fitted concentration of half-maximal effect; nearly all actives have a fitted effect of over 55% in size
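Cell growth measured by CellTiter-Glo luminescence after a minimum 48 h, 37 C compound exposure with 20 nM CPT in Tdp1-knockout DT40 cells stably expressing hTDP1, seeded 400/well; qHTS titration format.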
HT1080 IDH1KD tx – HT-1080 IDH1 knockdown cell toxicity (counter line). Potency, µM (titrated, usually from 46.1 µM), for the others: at the highest dose activity, negative = toxicity, hits mostly cytotoxic. AID 686971. HT-1080 IDH1 knockdown viability, ATP luminescence, 48 h. 360,000 compounds, 2% hits;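 note: potency is the fitted concentration of half-maximal effect; 0% = DMSO wells and -100% = cell-free medium wells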
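After a 2 h attachment period, IDH1KD HT-1080 cells took pin-transferred compound for 48 h at 37 °C; ATP-based luminescence after 10 min room-temperature reagent incubation reported viability.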
IL1B secr inh – blocks inflammasome-driven IL-1 beta release; THP-1 LPS/ATP IL-1B secretion, AlphaLISA, 16 h; hits give low values; activity change, % at 57.5 µM; 360,000 compounds, 4.7% hits; in the data active = activity change below about -50%; inconclusive = mostly about -30% to -49%
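Secreted IL-1B measured by AlphaLISA bead assay after 16 h compound exposure of THP-1 cells; compounds (final up to 57.5 uM) added 1 h before LPS (250 ng/mL) and ATP (1.25 mM) stimulation; lower signal means less secretion.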
TDP1 cell noCPT – qHTS for Inhibitors of human tyrosyl-DNA phosphodiesterase 1 (TDP1): qHTS in cells in absence of CPT. Potency, µM (doses to about 46.2 µM), for the others: at the top dose activity change, negative = growth inhibition, actives largely listed as inhibitors. 420,000 compounds, 15% hits. DT40 Tdp1-/- hTDP1 cells, no CPT, ATP luminescence, 48 h; note: potency is the fitted concentration of half-maximal effect; nearly all actives have a fitted effect of over 55% in size
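Chicken DT40 Tdp1-/- cells complemented with human TDP1, screened without camptothecin (DMSO vehicle only), 400 cells/well. Compounds pin-transferred, cells incubated at 37 °C for at least 48 hr. Growth read as ATP-dependent luminescence (CellTiter-Glo, 30 min at RT).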
HT1080NT lethal – kills 2HG-producing HT-1080-NT fibrosarcoma cells; 360,000 compounds, 1.6% hits; HT-1080-NT fibrosarcoma viability, CellTiter-Glo ATP luminescence, 48 h; Potency, µM (doses to about 46.1 µM), for inactives: at the highest dose activity, negative = less viability, hits mostly cytotoxic; AID 686970;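 note: NT is the 2HG producing partner of a matched IDH1 knockdown line; potency is the fitted concentration of half-maximal effect; 0% = DMSO-treated cells and -100% = media-only wells without cells; nearly all actives have a fitted effect of over 55% in size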
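Compounds were tested in concentration-response format on HT-1080-NT cells for 48 hours at 37 degrees C. Cell viability came from CellTiter-Glo luminescence; curves were classified by r2, response magnitude and activity.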
An asterisk follows results filed as active; [ ] = another dose, or the depositor's remark. Rows were chosen to be rich in hits. Some 19% of all compounds tested hit in one or more screens of this group. Unless noted, calls come from the whole dose curve; as a rule, active = well fitted curve in the direction sought with a large enough effect; inconclusive = small, poorly fitted or top-dose-only effect, or another doubt; inactive = no such curve, though single readings can be large; an effect the other way counts as inactive or inconclusive. Unless noted, % is set by controls: 0 for no effect and ±100 for the full control effect.

For O=C(CC1CCC1)Nc1cccc2c([N+](=O)[O-])cccc12 the results were TDP1 cell CPT -6%, HT1080 IDH1KD tx -10%, IL1B secr inh 18, TDP1 cell noCPT -17% and HT1080NT lethal -1%.
`CSc1cccc(NS(=O)(=O)c2ccc(C(C)=O)cc2)c1` gave TDP1 cell CPT inconclusive, HT1080 IDH1KD tx 1%, IL1B secr inh 22, TDP1 cell noCPT inconclusive and HT1080NT lethal inconclusive.
`Cc1ccc(S(=O)(=O)c2nc(-c3ccccc3F)oc2NCc2ccccc2)cc1` gave TDP1 cell CPT inconclusive and TDP1 cell noCPT 21µM*.
`Cc1cc(C)cc(OCC(=O)O/N=C(\N)c2ccccc2Cl)c1` gave TDP1 cell CPT 1%, HT1080 IDH1KD tx 8%, IL1B secr inh -17, TDP1 cell noCPT -3% and HT1080NT lethal 9%.
`CN(C)CCCNC(=S)Nc1ccc(Oc2ccccc2)cc1` gave TDP1 cell CPT 4%, HT1080 IDH1KD tx -9%, IL1B secr inh -18, TDP1 cell noCPT inconclusive and HT1080NT lethal -28%.
CC1CCCN(C(=S)Nc2ccc(Nc3ccccc3)cc2)C1 (configuration not stated) was read as TDP1 cell CPT 10µM*, HT1080 IDH1KD tx -12%, IL1B secr inh -86*, TDP1 cell noCPT 9.2µM* and HT1080NT lethal -24%.
Screening Cc1ccc(N2C(=O)CCC2(C(N)=O)c2ccccc2)cc1 (configuration not stated) returned TDP1 cell CPT -4%, HT1080 IDH1KD tx -2%, IL1B secr inh 16, TDP1 cell noCPT 6% and HT1080NT lethal 2%.
For COc1ccccc1CNc1nc2nc(C)c(Cl)c(C)n2n1 the results were TDP1 cell CPT -21% and TDP1 cell noCPT inconclusive.
`CC(C)(C)NC(=O)C(c1ccc(-c2ccccc2)cc1)n1c(=O)c(-c2ccco2)nc2ccccc21` (configuration not stated) gave TDP1 cell CPT inconclusive, HT1080 IDH1KD tx -22%, IL1B secr inh -26, TDP1 cell noCPT inconclusive and HT1080NT lethal inconclusive.
`CC(=O)Nc1ccc(NC(=O)c2ccccc2CC[N+](=O)[O-])cc1` gave TDP1 cell CPT 9%, HT1080 IDH1KD tx 1%[9.24 µM], IL1B secr inh 17, TDP1 cell noCPT -24% and HT1080NT lethal 6%.
`Cc1cccc(N2CCN(C(=O)C(C)n3nc(C)n4c(cc5occc54)c3=O)CC2)c1C` (configuration not stated) gave TDP1 cell CPT inconclusive, HT1080 IDH1KD tx -15%, IL1B secr inh -1, TDP1 cell noCPT 18µM* and HT1080NT lethal -8%.
O=C(CCCn1c(=O)c2cccn2c2ccc(F)cc21)NCc1ccc(Cl)cc1 was read as TDP1 cell CPT inconclusive and TDP1 cell noCPT 21µM*.
For COC(=O)[C@]1(CC(C)C)N[C@H](c2ccc(SC3CCCCC3)c(OC)c2)[C@@H]2C(=O)N(C)C(=O)[C@@H]21 the results were TDP1 cell CPT inconclusive, HT1080 IDH1KD tx -10%, IL1B secr inh inconclusive, TDP1 cell noCPT 18µM* and HT1080NT lethal 0%.
For CCC1=C(OC(=O)N(CC)CC)N2C(=O)OC(=NCCc3c[nH]c4ccccc34)[C@]2(Cc2ccccc2)[C@H]2C1=CC[C@H]1C(=O)N(C)C(=O)[C@H]12 the results were TDP1 cell CPT inconclusive, HT1080 IDH1KD tx -7%, IL1B secr inh -53*, TDP1 cell noCPT inconclusive and HT1080NT lethal -28%.
For O=C(CCN1C(=O)c2ccccc2C1=O)c1ccccc1 the results were TDP1 cell CPT 1%, HT1080 IDH1KD tx 2%, IL1B secr inh -15, TDP1 cell noCPT -20% and HT1080NT lethal 10%.
For CCN1C(=O)C(O)(CC(=O)c2cccc(-n3cccc3)c2)c2ccccc21 (configuration not stated) the results were TDP1 cell CPT inconclusive, HT1080 IDH1KD tx -5%, IL1B secr inh inconclusive, TDP1 cell noCPT 16µM* and HT1080NT lethal 0%.
For O=C(NCCN1CCC(n2c(=O)[nH]c3ccccc32)CC1)c1ccc(C(F)(F)F)cc1C(F)(F)F the results were TDP1 cell CPT 5.8µM*, HT1080 IDH1KD tx 0%, IL1B secr inh -28, TDP1 cell noCPT 4.6µM* and HT1080NT lethal -4%.
Screening CCCCN(C)CCNC(=O)c1cc2c(=O)[nH]c3ccccc3c2n1C returned TDP1 cell CPT 5%, HT1080 IDH1KD tx -10%, IL1B secr inh -16, TDP1 cell noCPT -28% and HT1080NT lethal -15%.
`O=C(Nc1ccccc1)c1ccc(NC2CCCCC2)c(S(=O)(=O)N2CCOCC2)c1` gave TDP1 cell CPT inconclusive, HT1080 IDH1KD tx -12%, IL1B secr inh -52*, TDP1 cell noCPT inconclusive and HT1080NT lethal -2%.
For Nc1c(C(=O)c2ccccc2)sc(Nc2ccc(Cl)c(Cl)c2)c1C(=O)Nc1ccccc1 the results were TDP1 cell CPT inconclusive and TDP1 cell noCPT 4.1µM*.
Screening NC(=O)c1cccc(-c2ccnc3c2CC(C(=O)NCC2CC2)O3)c1 (configuration not stated) returned TDP1 cell CPT 1%, HT1080 IDH1KD tx 27%, IL1B secr inh 14, TDP1 cell noCPT 2% and HT1080NT lethal 3%.
Screening O=C(Nc1ccc2c(c1)OCCO2)c1cccc2nc3ccccc3nc12 returned TDP1 cell CPT 23µM*, HT1080 IDH1KD tx -14%, IL1B secr inh inconclusive, TDP1 cell noCPT 15µM* and HT1080NT lethal -2%.
`c1ccc(CNc2ncnc3c2oc2ccccc23)nc1` gave TDP1 cell CPT -12%, HT1080 IDH1KD tx -2%, IL1B secr inh 38, TDP1 cell noCPT -15% and HT1080NT lethal -4%.
Cc1ccc(NC(=O)Cn2nc(C(F)(F)F)c3c2CCCC3)cc1C was read as TDP1 cell CPT inconclusive and TDP1 cell noCPT -22%.
For C[C@@H]1CN([C@@H](C)CO)C(=O)c2cccc(NC(=O)C3CCCCC3)c2O[C@@H]1CN(C)Cc1ccc(Cl)c(Cl)c1 the results were TDP1 cell CPT 10µM*, HT1080 IDH1KD tx inconclusive, IL1B secr inh -90*, TDP1 cell noCPT 21µM* and HT1080NT lethal inconclusive.
COc1ccc(NC2CCCN(C(=O)C3(C)CCCCC3)C2)cc1 (configuration not stated) was read as TDP1 cell CPT inconclusive, HT1080 IDH1KD tx 0%, IL1B secr inh 7, TDP1 cell noCPT -22% and HT1080NT lethal 20%.
`COc1ccc2c(c1)CC/C(=C\C=C\c1ccccc1OC)C2=O` gave TDP1 cell CPT inconclusive, HT1080 IDH1KD tx 19%, IL1B secr inh -1, TDP1 cell noCPT inconclusive and HT1080NT lethal 20%.
